From PubChem BioAssay come the findings set out here.

Experiment [1] is described as follows: inhibitors of mutant huntingtin aggregation, primary screen, imaging, exon1htt(103Q)mCFP cells, high-content imaging (AID 483;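 active means visual image review flags a hit and inhibition of aggregation exceeds 20%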;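 further: compound exposure lasted 3 days before fixation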;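 on nuclei count: percent of the per-plate median nuclei count of sample wells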). Conditions: exon1htt(103Q)mCFP cell line, aggregate imaging, at 2 µM; inhibition of aggregation: stronger effect = higher value; nuclei count: measured here: cell count, toxicity.
Experiment [2] can be described thus: inhibitors of E-selectin induction by TNFa, primary screen, imaging, HUVEC, immunofluorescence, MLSMR starter and 10KST1 sets (AID 487;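 active means visually confirmed hit in the image check and inhibition above 20%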;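 on inhibition: signal is fraction of cell area covered by stained E-selectin grains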;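 on nuclei count: 100% = median nuclei count of all wells on the same plate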). Conditions: HUVEC TNFalpha-induced E-selectin immunofluorescence imaging, at 2 µM; inhibition: stronger effect = higher value; nuclei count: measured here: cell number, toxicity.
The nature of experiment [3]: DUSP6 inhibitors restoring Erk phosphorylation by chemical complementation, primary imaging in DUSP6-transfected HeLa (AID 609;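 active means compounds giving at least 50% inhibition in the cell-based MKP-3 phosphatase rescue imaging test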;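 on inhibition: phospho-Erk level distribution per well compared with pooled transfected vehicle control wells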). Conditions: HeLa MKP-3 transfected, phospho-Erk imaging KS statistic, at 10 µM, cells stimulated with TPA for 15 min.
In experiment [4] the target is Dual specificity protein phosphatase 6 (Homo sapiens) (UniProt Q16828). The description is as above. Conditions: HeLa MKP-3 transfected, phospho-Erk imaging KS statistic; at 10 µM; stronger effect = higher value; cells stimulated with TPA for 15 min.
Sequence of Dual specificity protein phosphatase 6 (Homo sapiens) (Q16828 whole entry, looked up): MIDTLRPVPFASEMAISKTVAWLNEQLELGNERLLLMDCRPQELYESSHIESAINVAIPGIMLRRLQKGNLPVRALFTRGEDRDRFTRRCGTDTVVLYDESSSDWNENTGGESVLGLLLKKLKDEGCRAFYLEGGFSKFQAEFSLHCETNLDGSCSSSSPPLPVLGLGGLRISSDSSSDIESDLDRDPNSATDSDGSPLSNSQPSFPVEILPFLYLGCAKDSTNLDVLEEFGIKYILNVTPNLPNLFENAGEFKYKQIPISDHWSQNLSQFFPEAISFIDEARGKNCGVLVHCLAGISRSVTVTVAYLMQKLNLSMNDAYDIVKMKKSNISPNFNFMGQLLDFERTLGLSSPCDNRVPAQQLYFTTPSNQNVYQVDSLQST
Experiment [5] deals with Voltage-gated potassium channel subunit beta-2 (Rattus norvegicus) (UniProt P62483). The experiment can be described thus: KvBeta enzyme negative modulators, primary screen, biochemical, NADPH fluorescence (AID 622;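 active means fluorescence slope higher than the sample average by over 3 SD, cut at about -0.22 in these data, passing the limit was not always enough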;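 further: slope of raw intensity against log time taken from 70 to 1610 s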). Conditions: recombinant KvBeta, 4-cyanobenzaldehyde reduction, at 10 µM, stronger effect = higher value.
Sequence of Voltage-gated potassium channel subunit beta-2 (Rattus norvegicus) (P62483 whole entry, looked up): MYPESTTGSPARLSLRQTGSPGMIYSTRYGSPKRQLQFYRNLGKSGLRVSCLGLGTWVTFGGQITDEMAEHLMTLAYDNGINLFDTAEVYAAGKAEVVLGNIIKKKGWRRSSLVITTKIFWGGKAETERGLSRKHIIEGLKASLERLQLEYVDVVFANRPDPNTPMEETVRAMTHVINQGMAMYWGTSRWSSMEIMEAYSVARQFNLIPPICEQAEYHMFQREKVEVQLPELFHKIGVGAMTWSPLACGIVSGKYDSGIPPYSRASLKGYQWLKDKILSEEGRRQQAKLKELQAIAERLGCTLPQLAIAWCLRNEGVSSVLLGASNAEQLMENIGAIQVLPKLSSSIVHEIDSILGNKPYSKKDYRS
For experiment [6] the target is unchanged. Briefly: KvBeta positive modulators, primary screen, biochemical, NADPH fluorescence (AID 623;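 active means NADPH fluorescence slope more negative than the mean of all samples by about 3 SD, 99.7% confidence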;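 further: fluorescence intensity change per second fitted from 20 to 320 s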). Conditions: Recombinant KvBeta, NADPH fluorescence decrease slope, 10 min; at 10 µM; stronger effect = lower value.
For experiment [7], the target named is Alpha-2C adrenergic receptor (Homo sapiens) (UniProt P18825). The experiment can be described thus: modulators of alpha2C/GIRK thallium flux, primary screen, cell-based, HEK293 alpha2C/GIRK1/2 (AID 624;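 active means fluorescence slope after compound addition differing from the mean of all screened samples at 99.7% confidence, in either direction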;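 further: slope of fluorescence ratio to pre-addition baseline per second over 15 to 24 s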). Conditions: thallium flux BTC fluorescence, at 10 µM, actives lie on both sides.
Sequence of Alpha-2C adrenergic receptor (Homo sapiens) (P18825 whole entry, looked up): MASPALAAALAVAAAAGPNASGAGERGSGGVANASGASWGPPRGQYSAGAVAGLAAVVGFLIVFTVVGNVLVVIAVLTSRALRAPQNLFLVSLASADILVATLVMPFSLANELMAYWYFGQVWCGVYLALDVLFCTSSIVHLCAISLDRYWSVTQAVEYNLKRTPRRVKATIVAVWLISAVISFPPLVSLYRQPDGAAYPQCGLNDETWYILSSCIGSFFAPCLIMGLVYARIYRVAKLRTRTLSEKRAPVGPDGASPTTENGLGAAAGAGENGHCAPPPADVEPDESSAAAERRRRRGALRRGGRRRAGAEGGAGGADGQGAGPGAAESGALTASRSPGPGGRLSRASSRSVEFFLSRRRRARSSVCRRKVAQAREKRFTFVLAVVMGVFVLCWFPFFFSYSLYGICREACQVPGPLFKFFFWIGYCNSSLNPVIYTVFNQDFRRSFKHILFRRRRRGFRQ
A short description of experiment [8]: inhibitors of larval lipid processing in zebrafish, primary screen, whole organism, PED6 fluorescence, gall bladder and intestine (AID 686;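 active means a full or partial loss of lipid-probe fluorescence in the fish gall bladder, intestine or both, judged by eye; inactive means no fluorescence loss, or compound toxic to the fish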;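 further: larvae 5 to 7 days old with five fish per well; signal comes from phospholipase A2 cleavage of quenched PED6 carried via bile; overnight exposure to compound and PED6 before scoring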). Conditions: Zebrafish larvae PED6 lipid processing, fluorescence scoring; screened at 20 µM (by protocol).
Experiment [9] in a line: inhibitors of Chlamydomonas gravitaxis, primary screen, whole organism, Chlamydomonas reinhardtii, WT vs cilia-less mutant, absorbance, 96-well (AID 463189).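 Further: 0% = wild type cc124 cells in DMSO and 100% = ciliumless bld1 mutant cells.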 Conditions: OD600 absorbance, 2 days, at 10 µM, stronger effect = higher value.
Experiment [10] is described as follows: inhibitors of Sendai virus-induced IRF3 signaling, primary screen, TLR/RLR signaling modifier project, cell-based, Sendai virus stimulus, luciferase, 10K MLSCN set (AID 602276;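 active means inhibition at or above 50% at 10 µM; inactive means inhibition below 50%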;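 further: firefly luciferase from ISG56 promoter only with Renilla not read in this screen; 0% = Sendai virus plus DMSO and 100% = medium plus DMSO without virus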). Conditions: HEK293 RL24 IRF3 luciferase reporter, at 10 µM, stronger effect = higher value. A general note: Reporter assays use an easily measured gene product as a stand-in for the process of interest.

The nature of experiment [11]: inhibitors of poly I:C-induced TLR3 signaling, primary screen, cell-based, poly I:C stimulus, luciferase, 10K MLSCN set (AID 602277;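 active means inhibition of the reporter signal at or above 50%; inactive means inhibition below 50%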). Conditions: HEK293-TLR3 RL24 IRF3 luciferase reporter, at 10 µM, stronger effect = higher value.
[12] abbreviates: measured here: cell density z-score.
Setting [13] is: measured here: nuclear c-Myc green intensity z-score.
Where [14] appears, read: measured here: nuclear pErk red intensity z-score, stronger effect = higher value.

Structures are written as SMILES. Values joined by “and” are separate entries in the source; they are usually repeats but may differ in a detail not shown here. Equal entries are not always repeated. The source holds several records for some structures; these can differ, active in one and inactive in another. Active and inactive are the calls of the source.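 How the source made its calls, unless noted: active means inhibition at or above 50% relative to wild type and mutant plate controls; inactive means inhibition below 50%.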

For orientation: inhibition means the relative decrease from the control value, in per cent.

Take `CN(C)C(=O)Oc1ccc[n+](C)c1`: the inhibition of aggregation in experiment [1] is -10% (inactive). Also, the nuclei count in [1] worked out at 104%; in experiment [2], 132%. For the same compound, the inhibition in experiment [2] is -27% (inactive); in experiment [4], 13.3% (inactive); in experiment [9], -1.87% (inactive) and 14.9% (inactive); in experiment [10], 6.65% (inactive); in experiment [11] it was 26.9% (inactive). Also, the results for the z-score in experiment [3] (setting [12]), in [3] (setting [13]) and in experiment [3] (setting [14]) were -0.869, 0.159 and 0.378, respectively. Also, in experiment [5], the fluorescence slope is -0.448 (inactive). Moreover, the NADPH fluorescence slope in experiment [6] was -5.3e-05 (inactive). In [7], the slope was 0.005 (inactive). Besides, in [8], the result was inactive.

For the compound `CCCCNC(=O)NS(=O)(=O)c1ccc(C)cc1`, the inhibition of aggregation in experiment [1] was 10.9% (inactive). Besides, the nuclei count in [1] turned out to be 99.2%; in [2] it was 107%. The inhibition in experiment [2] is -56.6% (inactive); in experiment [4] it was 9.37% (inactive); in experiment [9], 7.5% (inactive) and 29.4% (inactive); in experiment [10], -6.27% (inactive); in [11] it was 5.7% (inactive). Further, the figures for the z-score in experiment [3] (setting [12]), in experiment [3] (setting [13]) and in [3] (setting [14]) were 0.542, -0.348 and -1.78, respectively. The fluorescence slope in [5] was -0.454 (inactive). Also, in experiment [6], the NADPH fluorescence slope was 3.1e-05 (inactive). For the same compound, the slope in experiment [7] is 0.00531 (inactive). The result in [8] was inactive.

On to `CCn1cc(C(=O)O)c(=O)c2cnc(N3CCNCC3)nc21`, for which the inhibition of aggregation in experiment [1] was 1.6% (inactive). In addition, the results for the nuclei count in [1] and in experiment [2] were 108% and 127%, respectively. The inhibition in experiment [2] was -26.1% (inactive); in [4] it was 14.6% (inactive); in [9], -9.24% (inactive); in experiment [10] it was 4.06% (inactive); in [11] it was 33.1% (inactive). Moreover, the results for the z-score in [3] (setting [12]), in experiment [3] (setting [13]) and in experiment [3] (setting [14]) were 0.597, 0.614 and 0.576, respectively. Also, the fluorescence slope in experiment [5] was -0.512 (inactive). Also, the NADPH fluorescence slope in [6] was -1.1e-05 (inactive). In addition, the slope in experiment [7] was 0.00483 (inactive). Also, the compound was classed as inactive in [8].

For `CNCCC(Oc1ccc(C(F)(F)F)cc1)c1ccccc1` (stereo not given), the inhibition of aggregation in experiment [1] is 10.2% (inactive). Further, the values for the nuclei count in experiment [1] and in experiment [2] were 100% and 127%, respectively. Further, the inhibition was -36.9% (inactive) in experiment [2]; 12.4% (inactive) in [4]; 1.27% (inactive) and 34.8% (inactive) in experiment [9]; 21% (inactive) in experiment [10]; 34.3% (inactive) in experiment [11]. In addition, the z-score in experiment [3] (setting [12]) is -0.242; in experiment [3] (setting [13]) it was 0.755; in experiment [3] (setting [14]), 0.581. In addition, the fluorescence slope in experiment [5] was -0.447 (inactive). The NADPH fluorescence slope in [6] is -4.5e-05 (inactive). For the same compound, the slope in [7] is 0.00359 (inactive). In addition, the result in experiment [8] was inactive.

`C[C@H]1C[C@H]2[C@@H]3CCC4=CC(=O)C=C[C@]4(C)[C@@]3(Cl)[C@@H](O)C[C@]2(C)[C@@]1(O)C(=O)CO`: in experiment [1], the inhibition of aggregation was -11.8% (inactive). Also, the nuclei count in [1] is 69.5%; in experiment [2], 113%. The inhibition in [2] was -5.2% (inactive); in [4] it was -4.44% (inactive); in [9], -5.54% (inactive); in experiment [10], 8.02% (inactive); in experiment [11], 22.6% (inactive). Further, the z-score in [3] (setting [12]) is 0.584; in [3] (setting [13]), -0.957; in experiment [3] (setting [14]), -0.321. Also, the fluorescence slope in experiment [5] was -0.496 (inactive). Besides, the NADPH fluorescence slope in experiment [6] was -7.9e-05 (inactive). Moreover, the slope in [7] was 0.00488 (inactive). The outcome in experiment [8] was inactive.

Turning to `CC(COc1ccccc1)N(CCCl)Cc1ccccc1` (stereo not given), the inhibition of aggregation in experiment [1] was 3.6% (inactive). For the same compound, the nuclei count in [1] was 91.3%; in [2] it was 106%. Further, the inhibition is -41.5% (inactive) in experiment [2]; 3.59% (inactive) in experiment [4]; -4.83% (inactive) and 76.9% (active) in experiment [9]; 4.33% (inactive) in experiment [10]; 22.7% (inactive) in [11]. The z-score was 0.673 in experiment [3] (setting [12]), 0.156 in experiment [3] (setting [13]) and -1.5 in [3] (setting [14]). In [5], the fluorescence slope is -0.458 (inactive). Besides, the NADPH fluorescence slope in experiment [6] is -8e-05 (inactive). For the same compound, the slope in experiment [7] is 0.00427 (inactive). The compound was called inactive in [8].

On to `COc1cc2nc(N3CCN(C(=O)C4COc5ccccc5O4)CC3)nc(N)c2cc1OC` (stereo not given), for which the inhibition of aggregation in experiment [1] is -4.2% (inactive). Further, the nuclei count in [1] worked out at 100%; in experiment [2] it was 123%. Moreover, the inhibition in [2] is -103% (inactive); in [4], -0.493% (inactive); in experiment [9] it was -6.99% (inactive) and 1.78% (inactive); in experiment [10] it was 5.11% (inactive); in [11] it was 24.7% (inactive). Also, the z-score was 0.0825 in [3] (setting [12]), -0.753 in experiment [3] (setting [13]) and -0.892 in [3] (setting [14]). The fluorescence slope in experiment [5] is -0.435 (inactive). Further, in experiment [6], the NADPH fluorescence slope is -3.3e-05 (inactive). Moreover, the slope in experiment [7] was 0.00431 (inactive). For the same compound, the result in experiment [8] was inactive.

Turning to `COc1ccc2c(c1)c(CC(=O)O)c(C)n2C(=O)c1ccc(Cl)cc1`, in experiment [1], the inhibition of aggregation was -23.8% (inactive). Moreover, the nuclei count in experiment [1] was determined as 104%; in experiment [2], 122%. In addition, the inhibition was -69% (inactive) in experiment [2]; 16.8% (inactive) in experiment [4]; 2.25% (inactive) and -4% (inactive) in experiment [9]; 9.52% (inactive) in [10]; 22.4% (inactive) in experiment [11]. The z-score is 0.752 in experiment [3] (setting [12]), -1.27 in [3] (setting [13]) and -0.74 in experiment [3] (setting [14]). In [5], the fluorescence slope was -0.474 (inactive). The NADPH fluorescence slope in [6] was -6.7e-05 (inactive). For the same compound, the slope in experiment [7] is 0.00463 (inactive). Also, the compound was classed as inactive in experiment [8].

As for `Cc1cc(C)nc(NS(=O)(=O)c2ccc(N)cc2)n1`, in experiment [1], the inhibition of aggregation is -9.6% (inactive). Moreover, the nuclei count in experiment [1] turned out to be 104%; in experiment [2], 107%. Besides, the inhibition in experiment [2] is -28.5% (inactive); in [4] it was -3.03% (inactive); in experiment [9], -15% (inactive); in experiment [10], 15.1% (inactive); in [11] it was 26.9% (inactive). The z-score in experiment [3] (setting [12]) is -0.395; in experiment [3] (setting [13]), 0.0726; in experiment [3] (setting [14]) it was -0.14. The fluorescence slope in experiment [5] is -0.51 (inactive). Also, in [6], the NADPH fluorescence slope was -5.4e-05 (inactive). Also, the slope in [7] is 0.00415 (inactive). In experiment [8], the call was inactive.

With `CC1(C)O[C@@H]2C[C@H]3[C@@H]4C[C@H](F)C5=CC(=O)C=C[C@]5(C)[C@@]4(F)[C@@H](O)C[C@]3(C)[C@]2(C(=O)CO)O1`, the inhibition of aggregation in experiment [1] is -15.7% (inactive). For the same compound, the nuclei count was found to be 58% in [1] and 102% in experiment [2]. Moreover, the inhibition in experiment [2] was -6.4% (inactive); in [4] it was 27.1% (inactive); in experiment [9], -10.3% (inactive); in experiment [10], 5.68% (inactive); in experiment [11], 56.9% (active). In addition, the figures for the z-score in experiment [3] (setting [12]), in experiment [3] (setting [13]) and in experiment [3] (setting [14]) were 1.28, -0.179 and -0.732, respectively. Besides, in experiment [5], the fluorescence slope is -0.489 (inactive). Besides, in experiment [6], the NADPH fluorescence slope is 1.8e-05 (inactive). In addition, the slope in experiment [7] was 0.00523 (inactive). For the same compound, the compound was classed as inactive in experiment [8].
